Sm TGR inh = S. mansoni TGR enzyme inhibition; Q962Y6; 360,000 compounds, 3% hits; purified TGR, DTNB reduction, TNB absorbance 405 nm; Potency, µM (top dose mostly 114 µM), inactives show at the top dose activity change, negative = inhibition, usual class: inhibitors; also: potency is read from the fitted curve at half-maximal effect; % is scaled to controls: 0 for no effect and ±100 for the full control effect; nearly all actives have a fitted effect of over 60% in size
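First, TGR (20 nM dispensed) and NADPH were mixed with compound. Second, a 15 min room-temperature incubation followed. Third, further NADPH and then DTNB were added to start the reaction. Finally, TNB absorbance was monitored kinetically.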
NS1 inh = inhibitors of influenza NS1 protein function | Potency, µM (doses to about 46.1 µM), without a hit: top-dose activity, positive = more growth | 270,000 compounds, 0.4% hits | AID 2326; calls by dose curve; also: potency is read from the fitted curve at half-maximal effect; actives are rising curves; nearly all actives have a fitted effect of over 50% in size
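Growth recovery, yeast-based: influenza A NS1 expressed in S. cerevisiae causes slow growth, and suppressors are detected by OD600. The parent strain without NS1 is used as positive control.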
Cycloheximide cs = affects cycloheximide protein synthesis inhibition readout, counter-screen. cell reporter, cycloheximide protein synthesis inhibition counterscreen. 300,000 compounds, 12% hits. max response, %. AID 2314; in the data active = max response mostly above about 13%, no sharp cut-off; inactive = mostly below about 14%; also: read at 38.3 µM for the half of the compounds with a filed dose; 0% is about no effect
Shiga toxin inh = inhibitors of Shiga toxin in Vero cells; Vero cells, Shiga toxin protein synthesis inhibition reporter; inhibition, % at 38.7 µM; 290,000 compounds, 9.2% hits; in the data active = inhibition mostly above about 28%, no sharp cut-off; inactive = mostly below about 43%; also: 0% is about no effect
Pf growth 96h = P. falciparum growth inhibition at 96 hour, primary screen for plastid delayed-death inhibitors; P. falciparum luciferase reporter growth, 96 h; AID 504834; 320,000 compounds, 6.9% hits; Potency, µM (highest dose often 28.7 µM), without a hit: at the highest dose activity change, negative = inhibition, hits mostly inhibitors; also: potency is read from the fitted curve at half-maximal effect; % is scaled to controls: 0 for no effect and ±100 for the full control effect
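Infected RBCs, 2% Hct / 0.05% parasitemia final; luciferase-reporter P. falciparum; cpd 96 h, 37 C, 5% CO2; luciferase detection reagent; luminescence.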
Pf growth 48h = inhibits P. falciparum growth in the first generation, 48 h; P. falciparum luciferase growth in erythrocytes, 48 h; Potency, µM (doses to about 28.7 µM), inactives show top-dose activity change, negative = inhibition, actives largely listed as inhibitors; 310,000 compounds, 5.9% hits; also: potency is read from the fitted curve at half-maximal effect; % is scaled to controls: 0 for no effect and ±100 for the full control effect
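Read-out is firefly luciferase luminescence from an integrated reporter in P. falciparum, so falling signal marks reduced parasite growth. Infected erythrocytes were at 2% hematocrit and 0.1% parasitemia (final) in Albumax-supplemented RPMI 1640.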
* marks the source's active call; other numbers are inactive results; u = inconclusive; x = no result shown; + = active, no number; [ ] = dose if it differs, or a comment. The list is not random: actives were taken first. Their share in the collection is about 21%. Unless noted, calls follow the shape of the dose curve; as a rule, active = well fitted curve in the direction sought with a large enough effect; inconclusive = small, poorly fitted or top-dose-only effect, or another doubt; inactive = no such curve, though single readings can be large; an effect the other way counts as inactive or inconclusive.

SMILES | Sm TGR inh | NS1 inh | Cycloheximide cs | Shiga toxin inh | Pf growth 96h | Pf growth 48h
O=C(N/N=C/c1cc(Br)c(O)c(Br)c1)c1cccc(C(F)(F)F)c1 | 1% | -23% | -9 | -7 | u | 1%
COc1ccc(C2c3c(n(C)c4ccccc34)C(=O)N2CC(=O)Nc2ccc(C)cc2Cl)cc1 (centres undefined) | 4% | x | x | x | x | x
Cc1cccc(-n2nnnc2SCC(=O)NCC2(N3CCOCC3)CCCCC2)c1C | -9% | x | x | x | u | 12µM*
Cc1nn(-c2ccccc2)c2c1C(c1cccnc1)N1C=C(S(=O)(=O)N3CCCCC3)C=CC1=N2 (centres undefined) | 0% | 16% | -2 | 11 | 53% | 1.9µM*
COc1ccc(-c2cc(C(=O)N3CCOCC3)no2)cc1OC | -32% | 1% | 29* | 129* | 1.3µM* | 88%
COc1ccc(C(=O)NC(=S)NNC(=O)[C@H]2C[C@@H]2c2ccccc2)cc1OC | -9% | 4% | 1 | -5 | 1.5µM* | u
COc1ccc(NC(=O)c2oc3ccc(S(=O)(=O)N(C)C4CCCCC4)cc3c2C)cc1 | 10% | x | x | x | x | x
C[n+]1cccc2cccc([O-])c21 | 50µM* | 3% | 1 | -4 | u | 3.3µM*
CC(C)Cc1ccc(CN2CCCC(NC(=O)c3cccc(-n4cnnc4)c3)C2)cc1 (centres undefined) | 5% | 30% | 13 | 11 | -22% | 13µM*
CC(C)CC1NC(=O)N(CC(=O)c2ccc3c(c2)OCCO3)C1=O (centres undefined) | 42% | -4% | 34* | 135* | 132% | 99%
COc1ccc(C(O)(CC(C)C)C(CN2CCOCC2)c2ccccc2)cc1 (centres undefined) | 0% | -4% | -3 | -2 | u | 12µM*
C=CCSc1nc2ccccc2c(=O)n1Cc1ccco1 | x | -11% | x | x | x | x
CCN(CC)S(=O)(=O)c1ccc(C(=O)/C=C/c2ccc(-c3ccc([N+](=O)[O-])cc3)o2)cc1 | 16µM* | u | -3 | 1 | 19% | 3%
CC1(C)CC(=O)c2cc(NC(=O)c3ccccc3)c(=O)oc2C1 | -3% | -8% | 27* | 55* | -24% | 27%
CC(=O)OCc1c(C(F)(F)F)nn(C)c1Oc1ccccc1 | -5% | 8% | -4 | -3 | 17% | 0%
CC1CCc2c(sc(NC(=O)CCC(=O)O)c2C(=O)NC2CC2)C1 (centres undefined) | -21% | 2% | -2 | 11 | -18% | -6%
CCn1cc(C(=O)N2CCN(c3ccccc3F)CC2)c(=O)c2cc(S(=O)(=O)N(C)C3CCCCC3)ccc21 | 0% | x | x | x | x | x
O=C(NCc1ccco1)c1nc2c(nnn2Cc2ccccc2Cl)c(=O)[nH]1 | -15% | 11% | -5 | -10 | 0% | 9.3µM*
Cc1cc(C)cc(-n2ccnc2SCC(=O)Nc2ccccc2F)c1 | 13% | x | x | x | x | x
O=c1[nH]c(C2CCN(S(=O)(=O)c3cccc(C(F)(F)F)c3)CC2)nc2c1nnn2Cc1cccc(F)c1 | 3% | 22% | 1 | -9 | u | 7.4µM*
Cc1ccc(C(=O)c2cc([N+](=O)[O-])ccc2N2CCN(C)CC2)cc1 | 7% | 0% | -3 | -14 | u | u
O=C(NCc1cccnc1)c1nn(-c2ccccc2F)nc1CO | -4% | x | x | x | x | x
OCC1(CC2CCCCO2)CCN(Cc2nc3ccccc3[nH]2)CC1 (centres undefined) | 0% | 4% | -2 | 27 | 0% | -7%
COC(=O)C1(Cc2ccccc2)NC(c2ccccc2C)C2C(=O)N(c3ccc4c(c3)OCO4)C(=O)C21 (centres undefined) | -17% | 21% | -1 | 3 | 23% | 12µM*
NS(=O)(=O)c1ccc(NC(=O)CSc2ccccc2)cc1 | 0% | x | 20* | 41 | 133% | 40%
SMILES | Sm TGR inh | NS1 inh | Cycloheximide cs | Shiga toxin inh | Pf growth 96h | Pf growth 48h
CC(C)(C)C(=O)Nc1ccc(S(=O)(=O)N2CCC(c3nc4ccccc4[nH]3)CC2)cc1 | 4% | x | x | x | 8.3µM* | 13µM*
CCC(C)N(C(=O)COc1ccccc1C(=O)NCc1ccccc1)C1CCS(=O)(=O)C1 (centres undefined) | 3% | -2% | -4 | -12 | 9.3µM* | u
CC1(C(=O)OCC(=O)Nc2ccccc2)CC1(Cl)Cl (centres undefined) | 2% | x | 34* | 67* | 52% | 28%
COc1ccccc1-c1n[nH]c(=S)n1-c1ccccc1 | -22% | -4% | 20* | 14 | 13µM* | 90%
C[C@]12CC[C@@H]3c4ccc(O)cc4CC[C@H]3[C@@H]1CCC2=O | 2% | -20% | 2 | 19 | 13µM* | u
CCOc1ccc(/C=N/OCC(=O)NC(c2ccccc2)c2ccccc2)cc1 | 7% | -2% | 5 | 21 | 9.3µM* | 7.4µM*
COc1cccc(C(CNc2ccc(S(=O)(=O)N3CCN(C)CC3)cc2[N+](=O)[O-])N(C)C)c1 (centres undefined) | 8% | x | x | x | u | u
COC(=O)C1=CN(c2ccc(F)cc2)C=C(C(=O)OC)C1c1cccc([N+](=O)[O-])c1 | 10% | 7% | 2 | 5 | 100% | -20%[0.00184 µM]
COc1ccc(NC(=O)Nc2ccc(N(C)C)cc2)cc1 | -18% | -10% | 30* | 97* | x | 155%
Cc1cc(=O)n(C(NC(=O)c2ccccc2)C(=O)c2ccccc2)cn1 (centres undefined) | 3% | 11% | 19* | 29 | -8% | 41%
CCC(=O)N1CCc2cc(S(=O)(=O)NC(C(=O)NCCc3ccccc3)C(C)C)ccc21 (centres undefined) | -1% | x | x | x | x | x
N#C/C(=C/c1cn(Cc2ccc(F)cc2)c2ccccc12)C(=O)Nc1cccc(Cl)c1 | 1% | x | x | x | x | x
Brc1ccc(C2=Nc3ccccc3C(c3ccncc3)=NN2)cc1 | 17% | 4% | -3 | -3 | u | -2%
Nc1ccc2nc(N3CCOCC3)sc2c1 | 4% | x | 41* | 140* | 213% | 247%
CCCCN1CCC2C=CCC(C(=O)O)C2C1=O (centres undefined) | x | x | -7 | 2 | x | x
COc1ccc(CC(=O)N2CCc3cc(OC)c(OC)cc3C2)cc1 | 2% | -3% | 2 | 2 | -2% | 6%
CCOc1ccc(CNC(=O)CCS(=O)(=O)c2ccc3c(c2)NC(=O)CO3)cc1OC | -4% | 2% | -2 | 15 | 14% | 6%
O=C(c1cc(=O)c2ccccc2o1)N1CCCc2ccccc21 | 0% | -8% | 15 | 7 | u | -2%
CCN(CC)CCSc1nnc2c3ccccc3n(Cc3ccccc3)c2n1 | 0% | 13% | 6 | -3 | u | 5.2µM*
COc1cc(NC(=O)c2ccccc2)c(OC)cc1NC(=O)CN1CCOCC1 | -4% | -26% | 2 | 28 | u | u
Cc1csc(/C(=N/OC(=O)c2ccco2)C(N)=O)n1 | 4µM* | 13% | 6 | -4 | u | 15%
COc1ccc(-c2cc(N)n(S(=O)(=O)c3c(F)c(F)c(F)c(F)c3F)n2)cc1OC | 2.5µM* | -95% | 14* | 33* | u | u
